# Laboratory results published in PMC5540273 (PLoS ONE, 2017).
# Assays:
# Details in all cases: concentration: 1 μM,replicates: in singlicate; n = 1
# [1] = test system: TNNI3K
# [2] = test system: T1, TRKA
# T1 construct: gene NTRK1
# [3] = test system: TRKB
# [4] = test system: T2, TRKC
# T2 construct: gene NTRK3
# [5] = test system: TRPM6
# [6] = test system: TSSK1B
# [7] = test system: TSSK3
# [8] = test system: TTK
# [9] = test system: TXK
# [10] = test system: TYK2(JH1domain-catalytic)
# [11] = test system: TYK2(JH2domain-pseudokinase)
# [12] = test system: TYRO3
# [13] = test system: ULK1
# [14] = test system: ULK2
# [15] = test system: ULK3
# [16] = test system: T3, VEGFR2
# T3 construct: gene KDR
# [17] = test system: T4, VPS34
# T4 construct: gene PIK3C3
# [18] = test system: VRK2
# [19] = test system: WEE1
# [20] = test system: WEE2
# 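Note: KINOMEscan kinase panel screen.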
SMILES,%Inh [1] [%],%Inh [2] [%],%Inh [3] [%],%Inh [4] [%],%Inh [5] [%],%Inh [6] [%],%Inh [7] [%],%Inh [8] [%],%Inh [9] [%],%Inh [10] [%],%Inh [11] [%],%Inh [12] [%],%Inh [13] [%],%Inh [14] [%],%Inh [15] [%],%Inh [16] [%],%Inh [17] [%],%Inh [18] [%],%Inh [19] [%],%Inh [20] [%]
Cc1ccc(Nc2ccnc(Nc3ccc4c(c3)CS(=O)(=O)C4)n2)cc1O.Cl [GW579362],70,100,91.7,78,25,1,27,81,90,96.9,99.5,79,55,2,99.5,93.6,76,0,50,98.3
FC(F)(F)c1cc(Br)cc(Nc2nccc(-c3cnn4ncccc34)n2)c1 [GW810578],66,48,0,1,0,5,5,41,7,0,89,0,21,20,12,40,64,4,5,70
COc1cccc(CNC(=O)NC2CCN(c3ccnc(Nc4cc(OC)c(OC)c(OC)c4)n3)C2)c1 (stereo not shown) [GSK1379765],0,52,7,55,0,0,18,22,0,54,43,0,0,0,90,13,0,0,30,9
O=C(Nc1n[nH]c2cc(-c3ccco3)ccc12)C1CC1 [SB-737447],0,57,19,32,0,0,0,18,0,21,0,0,11,0,20,6,16,0,0,2
CC(C(=O)NC1CCN(c2ccnc(Nc3ccc(F)cc3)n2)C1)c1ccc(Cl)cc1 (stereo not shown) [GSK1379713],0,33,11,0,0,0,5,11,0,9,0,0,7,0,2,3,4,0,6,13
CCCC(=O)Nc1n[nH]c2ncccc12 [SB-601436],0,0,6,28,2,0,0,0,0,0,0,0,0,18,0,0,0,0,0,0
CNC(=O)c1ccccc1Nc1nc(Nc2cccc(CS(C)(=O)=O)c2)ncc1C.O=CO [GSK1520489],66,98,91.1,97.4,78,9,0,93.8,99.7,99.6,98.9,72,98.6,65,99.9,96.3,77,36,98.1,99.9
COc1ccc(Nc2nccc(N3CCC(NC(=O)c4cccc(C#N)c4)C3)n2)cc1 (stereo not shown) [GSK1379730],0,40,14,43,0,0,12,0,41,44,18,0,0,0,10,0,46,0,0,6
Cl.c1ccc(Oc2ccc(Nc3ccnc4cc(-c5ccc(CN6CCNCC6)o5)ccc34)cc2)nc1 [GW567142],0,98.7,0,15,50,0,5,0,11,3,10,0,0,16,0,25,0,0,8,0
CCn1c(-c2nonc2N)nc2cncc(CNC3CCNCC3)c21.Cl [SB-747651],4,0,43,24,21,55,6,0,16,31,47,0,17,0,6,0,0,9,8,7
CCNCC(Cc1ccccc1)NC(=O)c1cc(Br)c(-c2ccnc3[nH]ccc23)s1.Cl.Cl (stereo not shown) [GSK1383280],11,90,77,50,8,60,13,67,0,46,10,0,0,0,8,36,0,0,0,7
CC(=O)c1c(-c2ccncc2)[nH]c(-c2ccncc2)c1C [GW493036],0,0,0,0,33,34,13,3,35,42,90,0,3,0,10,0,50,55,17,0
NC(=O)c1ccc(-c2cc3ncnc(SCC(=O)O)c3s2)cc1,0,54,35,0,0,0,0,13,0,2,42,0,0,0,11,0,0,0,0,0
Nc1nccc(-c2ccc3c(N)n[nH]c3c2)n1 [GSK1034945],13,0,0,0,26,0,27,0,0,34,52,0,41,13,4,0,0,0,35,0
CC(C)S(=O)(=O)N1CCN(Cc2ccc3c(c2)nc(NC(=O)c2ccsc2)n3C[C@H](O)c2ccccc2)CC1 [GW635815],8,100,94.2,95.5,18,5,16,29,0,66,8,31,82,60,92.1,3,18,11,29,6
COc1cccc(C2=C(Nc3cccc(Cl)c3)C(=O)NC2=O)c1 [SB-341556],14,0,36,19,0,16,6,13,1,14,46,21,42,7,12,0,0,0,5,0
C[C@@H](Oc1cc(-n2cnc3ccc(-c4ccncc4)cc32)sc1C(N)=O)c1ccccc1Cl [GSK483724],6,57,7,18,34,29,17,34,11,18,42,0,6,0,7,8,96.4,0,46,1
Cn1ccc2ncnc(Oc3ccc(NC(=O)Nc4cnn(C(C)(C)C)c4)c(Cl)c3)c21,54,39,56,82,0,0,7,4,0,0,3,0,0,7,0,99.1,16,0,0,5
COc1cc2ncn(-c3cc(OCC4CCCCC4)c(C(N)=O)s3)c2cc1OC [GSK204559],5,31,0,0,13,0,3,30,0,12,15,0,9,0,25,4,20,0,0,25
CCOC(=O)N1CCC(n2cnc(-c3ccc(F)cc3)c2-c2ccnc(N)n2)CC1 [SB-219952],0,42,34,24,4,0,12,0,16,48,67,20,4,26,8,3,35,27,0,0
O=C(Nc1ccc(Oc2ccc3nc(NC(=O)C4CC4)cn3n2)c(F)c1)c1cccn(-c2ccccc2)c1=O,12,87,80,20,0,0,0,10,69,0,0,74,0,0,0,98.2,44,0,14,0

SMILES,%Inh [1] [%],%Inh [2] [%],%Inh [3] [%],%Inh [4] [%],%Inh [5] [%],%Inh [6] [%],%Inh [7] [%],%Inh [8] [%],%Inh [9] [%],%Inh [10] [%],%Inh [11] [%],%Inh [12] [%],%Inh [13] [%],%Inh [14] [%],%Inh [15] [%],%Inh [16] [%],%Inh [17] [%],%Inh [18] [%],%Inh [19] [%],%Inh [20] [%]
N#Cc1cccc(C(=O)NC2CCN(c3ccnc(Nc4ccc(F)cc4)n3)C2)c1 (stereo not shown) [GSK1379708],4,0,8,28,0,0,18,0,0,14,12,0,7,0,0,0,0,0,12,6
Cc1n[nH]c2cc(Nc3ccnc(Nc4cccc(CN5CCOCC5)c4)n3)ccc12 [GW682569],17,100,60,45,43,0,12,37,60,95.9,99.2,0,1,0,55,45,18,27,10,0
Cn1ccc2ncnc(Oc3ccc(NC(=O)Nc4cccc(C(F)(F)F)c4)c(Cl)c3)c21,87,53,84,84,0,0,0,25,0,0,0,0,0,0,1,98.2,0,0,3,9
CN1CCN(CCCNc2nccc(-c3c(-c4ccc(F)cc4)nn4cc(C(N)=O)ccc34)n2)CC1 [GW622475],3,43,10,6,23,18,24,8,47,0,40,0,8,0,0,9,19,0,2,0
NC(=O)Nc1sc(-c2ccc(F)cc2)cc1C(N)=O [GW789449],24,98.6,89,67,1,0,0,32,21,98.6,100,16,32,40,55,19,22,0,30,11
Cc1cccc2c(-c3ccncc3)c(-c3ccc(F)cc3)nn12.Cl [GW461487],8,37,0,0,0,4,15,0,0,7,0,0,0,0,1,0,18,0,8,11
c1ccc(Oc2ccc(Nc3ccnc4ccc(-c5ccccn5)cc34)cc2)cc1 [GW407034],0,0,15,9,27,27,19,1,27,7,15,0,49,0,5,0,0,0,15,0
CCn1c(-c2nonc2N)nc2cncc(Br)c21 [SB-738004],0,56,20,44,0,0,25,0,0,58,18,0,14,13,3,37,36,35,13,0
COc1cc2c(Nc3ccc(NC(=O)c4ccccc4)cc3)ncnc2cc1OCCCN1CCOCC1 [GSK301329],9,84,0,0,23,0,16,50,4,2,0,13,7,0,13,6,2,0,19,9
CC(=O)Nc1ccc(-c2cc3ncnc(SCC(=O)O)c3s2)cc1,0,31,0,0,23,21,0,0,17,37,0,0,10,13,15,27,0,0,0,4
COc1cccc(OC)c1C(=O)Nc1cccc(-c2nn3ccccc3c2-c2ccnc(Nc3cccc(F)c3)n2)c1 [GSK361065],8,0,0,0,4,20,0,5,6,0,0,79,0,13,0,18,0,0,9,12
O=c1[nH]cc(-c2ccc(O)cc2)c2sc(-c3ccncc3)cc12 [GSK1033723],18,46,0,14,2,0,9,11,5,0,16,8,8,2,6,0,0,0,3,0
Cc1ccc(C(=O)Nc2ccc(Oc3ccc4nc(NC(=O)C5CC5)cn4c3)c(F)c2)c(=O)n1-c1ccccc1,24,100,99.9,99,0,12,0,17,76,20,0,81,0,0,7,99.1,43,0,0,0
C[C@@H]1CNc2c(sc3ccc4nc(-c5ccncc5)ccc4c23)C(=O)N1,0,0,0,0,0,33,2,16,0,46,59,0,26,27,0,13,0,0,0,0
COC(=O)c1cccc(NC(=O)NC2CCN(c3ccnc(Nc4cc(OC)c(OC)c(OC)c4)n3)C2)c1 (stereo not shown) [GSK1379767],0,97.1,81,95.6,0,9,13,0,0,40,18,0,0,0,58,15,0,25,8,0
O=C1NCCc2[nH]c(-c3ccncc3)cc21,0,10,19,14,0,0,0,1,2,80,41,0,25,32,18,25,25,19,13,0
Cn1ccc2ncnc(Oc3ccc(NC(=O)Nc4cc(C(C)(C)C)on4)c(Cl)c3)c21,90.7,96.1,96.4,99.1,0,0,3,2,0,7,26,28,8,11,16,97.5,16,19,0,23
Cc1ccc2c(-c3ccnc(Nc4ccc(C(F)(F)F)cc4)n3)cnn2n1 [GW819776],3,0,0,0,43,0,0,38,0,5,69,0,0,0,21,0,48,31,6,0
Cl.Cl.NC[C@H](CC1CCCCC1)NC(=O)c1ccc(-c2ccnc3[nH]ccc23)s1 [GSK1581428],0,77,26,54,7,84,25,41,0,29,0,0,31,0,13,0,9,26,8,30
COC(=O)c1cccc(NC(=O)NC2CCN(c3ccnc(NCc4ccc(F)cc4)n3)CC2)c1 [GSK1379860],0,0,12,24,0,0,11,0,7,13,5,17,20,0,15,8,17,7,8,8
